# The campaign covered roughly 400,000 compounds. About 2,100 (0.53%) were called active. Inconclusive results (about 14%) are left out. How the calls were made is not given here. Shown is part of a subset that was picked to be rich in actives.
# Target: Ataxin-2 (Homo sapiens) (UniProt Q99700)
# Test: qHTS for Inhibitors of ATXN expression.
# Type: functional
# Sequence of Ataxin-2 (Homo sapiens) (Q99700 whole entry): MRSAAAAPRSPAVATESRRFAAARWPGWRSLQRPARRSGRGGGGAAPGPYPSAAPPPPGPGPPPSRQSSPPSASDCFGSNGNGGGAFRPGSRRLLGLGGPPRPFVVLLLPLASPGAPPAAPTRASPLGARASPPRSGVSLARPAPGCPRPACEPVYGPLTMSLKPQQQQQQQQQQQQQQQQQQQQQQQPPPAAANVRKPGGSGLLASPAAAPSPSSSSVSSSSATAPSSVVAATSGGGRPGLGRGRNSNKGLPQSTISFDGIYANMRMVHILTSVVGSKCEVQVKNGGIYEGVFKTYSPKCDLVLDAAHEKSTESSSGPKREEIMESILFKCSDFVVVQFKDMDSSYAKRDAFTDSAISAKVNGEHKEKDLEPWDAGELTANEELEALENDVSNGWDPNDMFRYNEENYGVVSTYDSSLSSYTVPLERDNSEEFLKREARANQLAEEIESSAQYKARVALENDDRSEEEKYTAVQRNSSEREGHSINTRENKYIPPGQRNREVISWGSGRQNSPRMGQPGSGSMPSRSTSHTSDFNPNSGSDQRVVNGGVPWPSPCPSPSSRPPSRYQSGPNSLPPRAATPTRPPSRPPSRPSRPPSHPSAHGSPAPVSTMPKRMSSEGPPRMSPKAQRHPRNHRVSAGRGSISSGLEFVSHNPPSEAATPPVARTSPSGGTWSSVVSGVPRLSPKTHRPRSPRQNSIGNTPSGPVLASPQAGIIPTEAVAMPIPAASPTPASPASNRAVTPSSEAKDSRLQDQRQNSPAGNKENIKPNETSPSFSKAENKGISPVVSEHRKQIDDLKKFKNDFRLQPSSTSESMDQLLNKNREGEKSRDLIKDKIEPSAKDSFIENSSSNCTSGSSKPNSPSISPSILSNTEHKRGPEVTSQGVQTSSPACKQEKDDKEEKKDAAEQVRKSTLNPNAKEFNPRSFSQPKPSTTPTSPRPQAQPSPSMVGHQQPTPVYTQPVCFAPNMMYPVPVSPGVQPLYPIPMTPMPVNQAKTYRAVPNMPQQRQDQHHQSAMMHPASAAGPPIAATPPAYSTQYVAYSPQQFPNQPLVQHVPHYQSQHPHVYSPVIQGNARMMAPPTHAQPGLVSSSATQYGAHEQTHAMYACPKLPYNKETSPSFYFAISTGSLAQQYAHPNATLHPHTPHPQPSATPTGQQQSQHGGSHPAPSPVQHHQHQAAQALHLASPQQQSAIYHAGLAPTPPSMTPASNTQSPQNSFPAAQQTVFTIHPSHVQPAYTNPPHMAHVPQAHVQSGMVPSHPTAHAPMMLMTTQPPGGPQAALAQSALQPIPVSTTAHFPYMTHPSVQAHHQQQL
row,Compound,Potency
1,O=c1cc(-c2ccccc2)c2cc(Cl)c3c(c2o1)CN(Cc1ccccc1)CO3,inactive
2,COc1cccc2sc(Nc3nnc(-c4ccc(F)cc4)o3)nc12,31.6 µM (active)
3,CCc1c(C)c2cc3c(c(C)c2oc1=O)OCN(CCc1ccccc1F)C3,inactive
4,CCn1c(/C=C/c2ccc(O)cc2)nc2ccccc2c1=O,inactive
5,CCOc1ccc(S(=O)(=O)Nc2cc(S(=O)(=O)N3CCOCC3)ccc2OC)cc1,inactive
6,Cc1cccc(C)c1OCC(O)CNC(C)c1ccccc1 (stereo not drawn),inactive
7,Cc1cc(C)cc(OCC(=O)NC2CCCc3ccccc32)c1 (stereo not drawn),inactive
8,CCC(c1nnnn1Cc1ccco1)N(CCc1ccccc1)Cc1cc2cc(C)ccc2nc1O (stereo not drawn),39.8 µM (active)
9,COc1c(C)cc(S(=O)(=O)NCc2ccco2)c(C)c1C,inactive
10,Cc1cc(NCCCN(C)C)n2c(nc3ccccc32)c1C#N,inactive
11,Oc1nc(-c2ccccn2)nc2sc(-c3ccccc3)cc12,inactive
12,Cc1ccc(C(=O)NC(=S)NCc2ccccc2)cc1Br,inactive
13,CC(C)c1ccccc1NC(=O)Nc1nc(C(N)Cc2ccc(C(F)(F)F)cc2)cs1 (stereo not drawn),35.5 µM (active)
14,O=C/C(=C\Nc1ccc(S(=O)(=O)CCO)cc1)c1nc2cc(Cl)ccc2o1,inactive
15,Cc1nc2nc(-c3ccccc3)cn2nc1C,inactive
16,Cc1cc(NC(=O)CSc2nc3c(cc2C#N)CCCC3)no1,inactive
17,COc1ccc(OCC(=O)OCC(=O)NC2CCCCC2C)cc1 (stereo not drawn),inactive
18,COC(=O)c1ccc(NC(=O)c2c(NCc3ccc(C)o3)sc3c2CCCC3)cc1,35.5 µM (active)
19,O=[N+]([O-])c1ccc(-c2csc(N3CCCCCC3)n2)cc1,inactive
20,COc1cc(C(=O)NCCCNc2nc3cc(C)c(C)cc3cc2C#N)cc(OC)c1OC,inactive
21,CCn1c(SCC(=O)Nc2cccc(Cl)c2)nnc1-c1nonc1NC(C)=O,inactive
22,O=C1C=C(NCCc2ccccc2)C2(CCCCC2)O1,inactive
23,O=C(CN1CCc2ccccc21)Nc1ccc2c(c1)OCCCO2,inactive
24,OC(c1ccccc1)(c1nc(-c2cc(F)cc(F)c2)cs1)C(F)(F)F (stereo not drawn),35.5 µM (active)
25,Clc1ncccc1OCc1ccccc1,inactive
26,CCCc1cc(NCc2ccccn2)n2c(nc3ccccc32)c1C#N,inactive

row,Compound,Potency
1,O=C1OCCN1C(=O)[C@H]1[C@H](c2ccc(Cl)cc2)C(c2ccc(F)cc2)=NN1c1ccc(Br)cc1,inactive
2,O=C(Cn1sc2ccccc2c1=O)Nc1ccc(F)cc1,31.6 µM (active)
3,O=S(=O)(CCN1C=CC(C(F)(F)F)=NCC1)c1ccc(Cl)cc1Cl,inactive
4,COCCCNC(=O)CN1C(=O)c2cccc3cccc1c23,inactive
5,CC1(C)C2CC=C(/C=N/NC(=S)NCCc3ccccc3)C1C2 (stereo not drawn),inactive
6,COc1ccc(C2C=C(c3ccccc3)Nc3nc(NS(=O)(=O)c4ccc(C)cc4)nn32)cc1 (stereo not drawn),inactive
7,COc1ccc(NC(=O)CSc2nc3ccc(Nc4nc(N5CCOCC5)nc(N5CCOCC5)n4)cc3s2)cc1,15.8 µM (active)
8,COc1ccc(C2C=C(c3ccccc3)Nc3nc(NS(=O)(=O)c4ccc(Cl)cc4)nn32)cc1 (stereo not drawn),inactive
9,O=C1c2cccc3cccc(c23)C(=O)C1(O)O,15 µM (active)
10,COc1ccc(C)cc1NC(=O)CN(C)S(=O)(=O)c1ccc2c(c1)CC(C)N2C(C)=O (stereo not drawn),inactive
11,CCCCCCn1c(=O)n2n(c1=O)[C@@H]1CN(S(=O)(=O)c3ccc(C)cc3)C[C@]1(O)[C@@H](OC(=O)NCC1CCCCC1)C2,31.6 µM (active)
12,COc1ccc(C2CC(c3ccccc3Cl)=NN2c2ccc(S(N)(=O)=O)cc2)cc1 (stereo not drawn),inactive
13,CC(C)(C)[S+]([O-])N1Cc2cc(C(=O)NCc3ccc(Oc4ccccc4)cc3)nc(-c3cccc(-c4cc5ccccc5o4)c3)c2[C@H]1CCO (stereo partly drawn),35.5 µM (active)
14,CCN1C(=O)c2cccc3c(S(=O)(=O)NCc4cccnc4)ccc1c23,inactive
15,O=S(=O)(CCSc1nc2ccccc2o1)c1nc2ccccc2s1,15.8 µM (active)
16,CCCc1cc(=O)oc2cc(O[C@@H]3O[C@H](CO)[C@@H](O)[C@H](O)[C@H]3O)ccc12,inactive
17,CCCn1c(O)nnc1SCC(=O)N1N=C2/C(=C/c3ccc(OC)cc3)CCCC2C1c1ccc(OC)cc1 (stereo not drawn),25.1 µM (active)
18,CCOC(=O)C1=C(O)c2ccccc2C(=O)/C1=C\c1ccc(C)cc1,39.8 µM (active)
19,Nc1c(S(=O)(=O)c2ccccc2)c2nc3ccccc3nc2n1C1CC1,inactive
20,O=[N+]([O-])c1ccc(-c2nc(-c3ccncc3)no2)cc1,inactive
21,CC(C)CC(N)c1csc(NC(=O)c2cc(C(C)(C)C)nn2Cc2ccccc2)n1 (stereo not drawn),31.6 µM (active)
22,COc1ccccc1N1C(=O)CC(N(O)c2ccccc2)C1=O (stereo not drawn),inactive
23,COc1cccc(C(=O)C(C#N)=C(SC)SC)c1,14.1 µM (active)
24,O/N=C/c1cc2ccccc2n1Cc1ccccc1F,inactive
25,CN(C)CCCNC(=O)C[C@H]1C[C@H](C(=O)N2CCOCC2)[C@@]2(CCC3CCCC3)c3[nH]c4cc(-c5ccco5)ccc4c3CCN2C1=O,35.5 µM (active)
26,COc1ccc(OC)c(NC(=O)Nc2nc(C(N)CCc3ccccc3)cs2)c1 (stereo not drawn),39.8 µM (active)

row,Compound,Potency
1,COc1ccc(-c2cc(=O)oc3c(C)c(O)c(CN(C)C)cc23)cc1,inactive
2,COc1cccc(NC(=O)C(=O)NCC2CCCN2S(=O)(=O)c2cccs2)c1 (stereo not drawn),inactive
3,CC(C)c1ccc(NC2=NC(=N)c3ccccc32)cc1,39.8 µM (active)
4,COc1ccccc1N/C=C/c1onc(C)c1[N+](=O)[O-],inactive
5,Cc1cccn2c(=O)c3cc(C(=O)NCC4CCCO4)c(=N)n(CC4CCCO4)c3nc12 (stereo not drawn),inactive
6,CCn1nc(C)c(/C=N/NC(=O)c2nc3nc(C)cc(C)n3n2)c1C,inactive
7,CCCCC(C(=O)NC(C)c1ccccc1)C(=O)NC(C)c1ccccc1 (stereo not drawn),inactive
8,Cc1cccc(NC(=O)C(C)Oc2ccc(C)nc2[N+](=O)[O-])c1 (stereo not drawn),inactive
9,O=C(NCC(O)c1ccc([N+](=O)[O-])cc1)C1CCCCC1 (stereo not drawn),inactive
10,Cc1ccc(S(=O)(=O)N[C@H](C(=O)Oc2ccc3c(C(F)(F)F)cc(=O)oc3c2)c2ccccc2)cc1,inactive
11,O=[N+]([O-])c1ccc(/C=N/n2cnc3ccccc32)s1,22.4 µM (active)
12,O=C(CSc1nccc(-c2cccs2)n1)Nc1cccc(Cl)c1Cl,inactive
13,CCC(C)NCC(=O)Nc1ccc(-c2nc3cc(NC(=O)CNC(C)CC)ccc3o2)cc1 (stereo not drawn),22.4 µM (active)
14,CC1=CC(=C(C#N)c2nc3ccccc3s2)C=C(C)N1CC1CCCO1 (stereo not drawn),inactive
15,COc1ccc(-c2c(NC(=O)c3ccco3)n(-c3ccc(C)cc3)nc(C)c2=O)cc1,inactive
16,O=C(CC(=O)N/N=C/c1c(F)cccc1Cl)NCCc1ccccc1,inactive
17,COc1ccc(CCNC(=O)c2ccc(CSc3ccccc3)o2)cc1,inactive
18,c1ccc(N2CC3COc4ccccc4C3=N2)cc1 (stereo not drawn),inactive
19,O=C(CSc1cn(CCNC(=O)c2cccc(C(F)(F)F)c2)c2ccccc12)Nc1ccc2c(c1)OCCO2,35.5 µM (active)
20,CCc1ccccc1N(CC(=O)NC(C)(C)CC)C(=O)CCC(=O)Nc1nccs1,inactive
21,CC(Sc1nnc(-c2cccnc2)o1)C(=O)NC1CCCCC1 (stereo not drawn),inactive
22,COc1ccc(C(=O)COC(=O)c2cncc(Br)c2)cc1,inactive
23,CCOc1ccc2nc(NCCCNS(=O)(=O)c3ccccc3)c(C#N)cc2c1,inactive
24,CCOc1ccc2nc(NCCCNC(=O)c3cc(OC)c(OC)c(OC)c3)c(C#N)cc2c1,inactive
25,CCC(C)n1c(=N)c(C#N)cc2c(=O)n3cccc(C)c3nc21 (stereo not drawn),inactive
26,O=C(NCCCN1CCOCC1)/C(=C/c1cccnc1)NC(=O)c1ccccc1,inactive

row,Compound,Potency
1,CCOC(=O)c1c(-c2ccccc2)nnn1-c1nc(OCC)nc(N2CCCCC2)n1,39.8 µM (active)
2,Cc1cccc(C)c1NC(=O)Cn1nnc(-c2ccc(N3CCOCC3)cc2)n1,39.8 µM (active)
3,O=C(c1ccccc1)c1ccc2nc(-c3ccco3)c(-c3ccco3)nc2c1,inactive
4,O=C(NCCO)/C(=C\c1ccco1)NC(=O)c1cccs1,inactive
5,Cc1ccc(C)c(OCCn2c(C3CC(=O)N(Cc4ccc(F)cc4)C3)nc3ccccc32)c1 (stereo not drawn),39.8 µM (active)
6,Cc1ccc(CN2C(=O)C(C)Oc3ccccc32)cc1 (stereo not drawn),inactive
7,Nc1cccc2c1C(=O)N(C(=O)c1cccc(S(=O)(=O)N3CCCC3)c1)C2=O,inactive
8,COC(=O)Cc1c(C)c2c(O)cc(C)cc2oc1=O,inactive
9,CCCn1nc(NC(=O)C(C)C)c2cc3cc(OC)ccc3nc21,inactive
10,COC(=O)c1ccc(N/C=C\C(=O)c2ccc3c(c2)OCO3)cc1,inactive
11,CN(C)CCCNC(=O)c1cc2sc3ccccc3c2s1,inactive
12,Cc1c(Cl)cccc1NS(=O)(=O)c1cccc2nsnc12,inactive
13,COC(=O)Cc1cc(=O)oc2cc(O)ccc12,inactive
14,CCCCNc1c(-c2ccc(SC(C)CC)cc2)nc2cnccn12 (stereo not drawn),inactive
15,O=C1c2ccccc2S(=O)(=O)c2cc(N3CCC(C(=O)N4CCCCC4)CC3)ccc21,inactive
16,O=S(=O)(Nc1ccc(C(O)(C(F)(F)F)C(F)(F)F)cc1)c1ccc(Cl)c2nonc12,22.4 µM (active)
17,CC(CN1CCCCC1)OC(=O)c1ccco1 (stereo not drawn),inactive
18,CCCOc1ccccc1C1C(C(=O)OC)=CN(C(C)C)C=C1C(=O)OC,inactive
19,Nc1ccc(C#Cc2ccc3c(=O)c4ccccc4oc3c2)cc1,inactive
20,Cc1c(Cc2ccccc2)c(=O)oc2c(C)c(OCC(=O)Nc3ccc(C#N)cc3)ccc12,inactive
21,COCCC(=O)NCC1Cc2cc(Cl)cc(-c3ccc4[nH]ccc4c3)c2O1 (stereo not drawn),inactive
22,Nc1cccc2c1C(=O)N(C(=O)c1cccc(S(=O)(=O)N3CCCCCC3)c1)C2=O,inactive
23,O=C1C2CC(O)CN2C(=S)N1Cc1ccccc1 (stereo not drawn),inactive
24,C[C@H](NC(=O)c1[nH]cnc1C(=O)Nc1ccc(CNC(=O)OC(C)(C)C)cc1)C(=O)OCc1ccccc1,39.8 µM (active)
25,COc1ccc(C2CC(c3cccc(C(F)(F)F)c3)=NN2c2ccc(S(N)(=O)=O)cc2)cc1 (stereo not drawn),inactive
